For assay [1], the system named is Wnt5a (protein binding on small-molecule microarray). The assay can be described thus: Wnt5a binders on small-molecule microarray, primary screen, biophysical, 635/667 nm fluorescence (AID 1142).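 Further: fluorescence read at 667 nm with signal to noise per printed feature.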 As to conditions: 635 nm fluorescence, higher = more signal.
Assay [2] can be described thus: cell viability in Huh7 cells, primary screen, cytotoxicity control for HCV replication inhibitor project, CellTiter-Glo luminescence, basal, 48 h (AID 1143).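 Further: Huh7 hepatoma cells carrying a hepatitis C replication reporter with no stimulus; test concentration not given here.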 As to conditions: Huh7 HCV replicon, higher = more signal, called active from +8 up or from −8 down.
Assay [3] in a line: P. aeruginosa biofilm formation inhibitors, primary screen, PAO1 strain, BacTiter-Glo luminescence, LB-PBS (AID 1144). As to conditions: 12 h, higher = more signal.
Assay [4] can be described thus: CREB reporter modulators without forskolin, primary screen, cell-based, PC12, CRE-LacZ reporter, unstimulated (AID 1145). As to conditions: no forskolin, luminescence, 4.5 h, higher = more signal, called active from +8 up or from −8 down.
Assay [5] in a line: CREB reporter modulators under forskolin, primary screen, cell-based, PC12, CRE-LacZ reporter, forskolin-stimulated (AID 1146).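 Further: PC12 cells with 6xCRE LacZ reporter stimulated by forskolin 10 µM; beta-galactosidase reporter signal reflecting CREB driven transcription.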 As to conditions: luminescence, 4.5 h, higher = more signal, called active from +8 up or from −8 down.
The target in assay [6] is Streptavidin (Streptomyces avidinii) (UniProt P22629). The assay can be described thus: streptavidin binders on small-molecule microarray, primary screen, artefact control for SMM compound annotation, biophysical, 635/667 nm fluorescence (AID 1147).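 Further: signal reflects streptavidin binding to arrayed compounds as a control protein.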 As to conditions: streptavidin binding, higher = more signal.
The nature of assay [7]: small-molecule binders of probe aInhba, primary screen, biochemical, small-molecule microarray, 635/667 nm fluorescence (AID 1148).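 Further: score merges 667nm spot fluorescence with signal-to-noise for antibody binding to printed compounds.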 As to conditions: higher = more signal.
Assay [8] concerns the target Torsin-1A (Homo sapiens) (UniProt O14656). The assay can be described thus: torsin A binders from cell lysate, primary screen, small-molecule microarray, wild-type, 635/667 nm (AID 1149). As to conditions: COS7 hTOR1A-WT lysate, 635 nm fluorescence, higher = more signal.
The target is the same in assay [9]. The assay can be described thus: small-molecule binders of mutant TOR1A in lysate, primary screen, cell lysate, small-molecule microarray, COS7 lysate, 635/667 nm fluorescence (AID 1150).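 Further: score pools 667 nm emission and signal to noise measuring lysate protein binding.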 As to conditions: COS7 hTOR1A mutant lysate, 635 nm fluorescence, higher = more signal.
For assay [10], the system named is Sonic hedgehog protein (Shh). The assay can be described thus: small-molecule binders of Shh protein, primary screen, biochemical, small-molecule microarray, 635/667 nm fluorescence (AID 1151).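 Further: Shh protein binding to compounds spotted on small-molecule microarray slides; score combines spot fluorescence intensity with signal-to-noise across triplicate slides.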 As to conditions: small-molecule microarray binding, 635 nm fluorescence; higher = more signal.

Activity calls are given as the source filed them. Unless noted, how the calls were made is not given here.

Sequence of Streptavidin (Streptomyces avidinii) (P22629 whole entry, looked up): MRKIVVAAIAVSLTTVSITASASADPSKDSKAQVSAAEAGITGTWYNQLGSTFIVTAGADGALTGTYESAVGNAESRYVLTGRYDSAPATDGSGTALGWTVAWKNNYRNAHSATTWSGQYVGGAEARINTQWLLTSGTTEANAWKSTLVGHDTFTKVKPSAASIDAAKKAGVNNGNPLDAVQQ
Sequence of Torsin-1A (Homo sapiens) (O14656 whole entry, looked up): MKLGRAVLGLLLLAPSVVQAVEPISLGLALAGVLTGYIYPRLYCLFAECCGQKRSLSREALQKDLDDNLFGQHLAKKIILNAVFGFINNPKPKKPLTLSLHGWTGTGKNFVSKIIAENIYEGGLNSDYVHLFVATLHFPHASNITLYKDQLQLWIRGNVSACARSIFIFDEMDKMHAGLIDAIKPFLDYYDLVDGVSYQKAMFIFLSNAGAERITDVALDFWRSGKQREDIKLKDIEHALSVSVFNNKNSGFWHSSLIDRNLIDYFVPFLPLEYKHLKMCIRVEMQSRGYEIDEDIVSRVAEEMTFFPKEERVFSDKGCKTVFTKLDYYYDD

On to `COc1ccc(C#Cc2ccc3c(c2)[C@]2(C(=O)N3)[C@H](C(N)=O)[C@H]3C(=O)O[C@H](c4ccccc4)[C@H](c4ccccc4)N3[C@@H]2c2ccc(O)cc2)cc1`, for which the composite z-score was 0.138 in assay [1]; 0.214 in [6]; -0.128 in assay [7]; 0.369 in [8]; 1.03 in assay [9]; 0.794 in assay [10]. Further, the z-score in assay [2] is -4.69 (inactive); in assay [3], -0.755 (inactive); in assay [4], -0.465 (inactive); in assay [5] it was -0.332 (inactive).

Turning to `COC(=O)C(CC#Cc1ccc2c(c1)[C@]1(C(=O)N2)[C@H](c2ccc(O)cc2)N2[C@H](c3ccccc3)[C@H](c3ccccc3)OC(=O)[C@H]2[C@@H]1C(=O)O)C(=O)OC`, the composite z-score in assay [1] is -0.198; in assay [6], -0.0974; in [7], -0.212; in assay [8] it was -0.295; in assay [9], 0.168; in [10], 0.262. Moreover, the z-score was -0.627 (inactive) in assay [2], -0.191 (inactive) in assay [3], 0.389 (inactive) in assay [4] and 0.416 (inactive) in assay [5].

In the case of `NC(=O)[C@@H]1[C@H]2C(=O)O[C@H](c3ccccc3)[C@H](c3ccccc3)N2[C@H](c2ccccc2OCCO)[C@@]12C(=O)Nc1ccc(C#CCCO)cc12`, the composite z-score in [1] is -0.335; in [6], 0.837; in assay [7] it was -0.0407; in assay [8], -0.969; in assay [9], 0.115; in [10] it was -0.116. The z-score in [2] is -3.21 (inactive); in assay [3], -0.663 (inactive); in [4], 0.299 (inactive); in assay [5], -0.445 (inactive).

For the compound `CCOC(=O)C1=CC[C@@H](c2ccc(N(CC)CC)cc2)N(S(=O)(=O)c2ccc(C)cc2)[C@H]1c1ccc([N+](=O)[O-])cc1`, the composite z-score in [1] was -0.383; in [6], 1.08; in assay [7], -0.0332; in assay [8], -1; in assay [9], -0.101; in assay [10], -0.438. Further, the z-score in [2] was -3.45 (inactive); in [3], 0.858 (inactive); in assay [4], -0.583 (inactive); in assay [5], 0.619 (inactive).

As to `COc1cccc(C)c1NC(=O)O[C@H]1[C@H](OC(=O)Nc2ccccc2)[C@H](OC(=O)Nc2ccccc2)[C@@H](OC)O[C@@H]1CO`, the composite z-score was determined as 0.0166 in [1]; 1.69 in assay [6]; 0.0301 in assay [7]; 0.513 in [8]; 1.05 in [9]; 0.349 in [10]. Further, the z-score in [2] was -5.44 (inactive); in [3], 0.365 (inactive); in [4] it was 0.904 (inactive); in assay [5] it was -1.49 (inactive).

Consider `COC(=O)[C@@]1(Cc2ccc(OC)cc2)[C@H]2c3cc(C(=O)N(C)C)n(Cc4cc(C)n(C)n4)c3C[C@H]2CN1C(=O)c1ccccc1`, for which the composite z-score is 0.982 in [1]; 0.462 in assay [6]; 0.229 in [7]; 0.638 in assay [8]; 0.67 in assay [9]; -0.797 in [10]. The z-score in assay [2] was -0.753 (inactive); in assay [3], 0.329 (inactive); in assay [4], 0.19 (inactive); in assay [5], 2.65 (inactive).

With `COC(=O)[C@@]1(Cc2ccccc2)[C@H]2c3cc(C(=O)N(C)C)n(Cc4ccc(O)c(OC)c4)c3C[C@H]2CN1C(=O)c1ccccc1`, the composite z-score was 0.672 in assay [1]; 0.468 in [6]; 0.877 in assay [7]; 0.698 in [8]; 1.06 in assay [9]; -0.851 in [10]. For the same compound, the z-score was -4.52 (inactive) in [2], -0.886 (inactive) in assay [3], -0.565 (inactive) in [4] and 0.883 (inactive) in [5].

Turning to `CCCC=C(CCC)[C@@H](NS(=O)(=O)CC)c1ccccc1`, the composite z-score was 0.356 in assay [1]; 1.08 in assay [6]; 0.279 in assay [7]; 0.252 in assay [8]; 0.0756 in assay [9]; -0.324 in assay [10]. Further, the z-score in assay [2] is -2.11 (inactive); in assay [3], 0.932 (inactive); in [4] it was 0.59 (inactive); in [5], 1.16 (inactive).

Regarding `COc1ccc(C(=O)Nc2ccc(CN3C(=O)[C@@]4(O[C@@H](CC(=O)N5Cc6ccccc6C[C@H]5CO)[C@H]([Si](C)(C)c5ccc(OC)cc5)[C@H]4C)c4ccccc43)cc2)cc1`, the composite z-score in assay [1] was 0.206; in assay [6] it was -0.145; in assay [7] it was -0.154; in assay [8], 1.31; in assay [9], 0.002; in assay [10] it was 1.62. The z-score was -3.32 (inactive) in assay [2], 0.127 (inactive) in assay [3], 0.381 (inactive) in [4] and 0.281 (inactive) in assay [5].

As to `CCOC(=O)C[C@H]1[C@H](OC(=O)Cc2ccc3c(c2)OCO3)[C@@H](NC(=O)c2ccccc2)c2cc(OCCCO)ccc2N1C(=O)c1ccc2ccccc2n1`, the composite z-score in [1] was -0.112; in assay [6] it was 0.965; in assay [7], -0.0418; in [8] it was 0.0426; in assay [9], 1.19; in assay [10], 0.844. For the same compound, the z-score in assay [2] was -0.629 (inactive); in assay [3], 0.581 (inactive); in assay [4] it was 11 (active); in assay [5] it was -0.981 (inactive).

Turning to `COC(=O)c1ccc(OC)c(/C=C\CC(CCc2ccccc2)OC(C)=O)c1` (stereo not given), the composite z-score in [1] was -0.526; in [6] it was 0.245; in [7] it was -0.182; in [8] it was -0.813; in assay [9], -0.152; in [10], 0.482. Further, the z-score in assay [2] is -0.785 (inactive); in assay [3] it was 0.245 (inactive); in assay [4], 1.04 (inactive); in assay [5], -0.0403 (inactive).

Regarding `CCC[C@@H]1C[C@@]1(CCC)[C@@H](NC(=O)c1ccco1)c1ccc(Cl)cc1`, the composite z-score in [1] is -0.114; in assay [6], -0.489; in assay [7] it was 0.0074; in assay [8] it was -1.5; in assay [9] it was -0.94; in assay [10] it was -0.323. Besides, the z-score in assay [2] was -2.99 (inactive); in [3] it was 0.789 (inactive); in assay [4], 0.58 (inactive); in [5], 0.974 (inactive).

As to `[N-]=[N+]=Nc1ccccc1C[C@]1(C(=O)NCCN2CCOCC2)N=C(c2ccc(OCCCO)cc2)O[C@H]1c1ccccc1N=[N+]=[N-]`, the composite z-score in assay [1] amounted to 0.682; in [6], 0.678; in assay [7] it was 0.726; in [8], 0.818; in assay [9], 0.954; in assay [10], 0.926. For the same compound, the z-score in [2] was -3.68 (inactive); in assay [3], -0.933 (inactive); in [4], 0.573 (inactive); in assay [5], -1.29 (inactive).

As for `NC(=O)NCC#Cc1ccc2c(c1)[C@]1(C(=O)N2)[C@H](c2ccc(O)cc2)N2[C@H](c3ccccc3)[C@H](c3ccccc3)OC(=O)[C@H]2[C@@H]1C(=O)NC[C@H](O)c1ccccc1`, the composite z-score is -0.579 in assay [1]; -1.85 in assay [6]; -0.239 in assay [7]; -1.19 in [8]; -1 in assay [9]; -1.22 in assay [10]. The z-score in [2] was -0.383 (inactive); in [3], 0.502 (inactive); in assay [4] it was 0.48 (inactive); in [5], -0.334 (inactive).

The record behind these values is PubChem BioAssay.
